Source: PubChem BioAssay (several laboratories)
rCAG binder – r(CAG) repeat RNA binding; TO-PRO-1 dye displacement fluorescence; inhibition, % at 3 µM; 370,000 tested, 1.3% active;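 active means inhibition above the plate cutoff, the mean of all test compounds on that plate plus 3 SD, cut at about 35% in these data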;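 further: 0% = DMSO alone and 100% = 100 µM mitoxantrone as full dye displacement; higher means more dye released from RNA so lower well fluorescence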
bovine MsrA act – activators of bovine methionine sulfoxide reductase A; purified bovine MsrA, absorbance read-out; activation, % at 10.6 µM; 360,000 tested, 0.3% active; AID 602163; in the data active means activation above about 7.5%;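 further: 0% = vehicle and 100% = reference activator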
NadD block – blocks S. aureus nicotinate mononucleotide adenylyltransferase; purified NadD enzyme, colorimetric absorbance read-out; inhibition, % at 20 µM; 360,000 tested, 0.78% active; AID 602399; in the data active means inhibition above about 26%
MsrA inh – inhibitors of bovine MsrA; purified bovine MsrA, absorbance read-out; inhibition, % at 15.5 µM; AID 651718; 360,000 tested, 0.75% active; in the data active means inhibition above about 4.5%;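 further: 0% = vehicle wells with enzyme and 100% = reference inhibitor wells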
MsrA act confirm – confirmation of bovine methionine sulfoxide reductase A activators; 1,000 tested, 12% active; shares compounds with bovine MsrA act; AID 602270; purified bovine MsrA, absorbance read-out; activation, % at 10.6 µM; in the data active means activation above about 4%;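 further: enzyme coupled to thioredoxin and thioredoxin reductase with NADPH; 0% = vehicle wells and 100% = reference activator wells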
An asterisk follows results filed as active; x = no result shown. Sampled rows, rich in hits. Any-hit rate of the full collection: about 2.7%.

SMILES | rCAG binder | bovine MsrA act | NadD block | MsrA inh | MsrA act confirm
COc1ccc(CN(Cc2ccc(C(=O)O)cc2)C(=S)Nc2ccccc2Cl)cc1OC | 15.4 | -1.8 | -1.8 | 0.9 | x
CN(C)CCCn1c2c(c(SCC(=O)Nc3cccc4ccccc34)nc1=O)CCCC2 | 1.4 | 11.2* | -3.2 | -0.7 | 0.5
O=C(COc1ccccc1Cl)Nc1nnc(S(=O)(=O)N2CCCC2)s1 | 23.8 | -10.4 | 1.0 | -1.0 | x
COc1cc(Nc2nc3ccccc3nc2NS(=O)(=O)c2ccc([N+](=O)[O-])cc2)cc(OC)c1OC | 5.8 | -10.2 | 3.9 | 1.2 | x
C[C@@H]1CCN(C2CC2)S(=O)(=O)c2ccc(N3CC[C@H](O)C3)cc2O1 | 4.5 | x | x | x | x
Cc1nc2cc(C(=O)N3CCN(C)CC3)ccc2n1C | -5.6 | -1.7 | 2.0 | 0.5 | x
Cc1cc(=O)[nH]c(N/N=C/c2ccc(Cl)cc2Cl)n1 | 0.7 | 1.3 | -2.5 | 2.5 | x
COc1ccc(N2CC(C(=O)OCC(=O)Nc3cc(C)on3)CC2=O)cc1 (centres undefined) | 6.0 | 8.0* | -1.8 | 0.0 | -3.1
CC1=C(C#N)C(Nc2ccc(Cl)cn2)(C(F)(F)F)C(=O)N1 (centres undefined) | -1.1 | 10.3* | -2.0 | -0.3 | -1.0
O=C(CCNS(=O)(=O)c1ccc(OC(F)(F)F)cc1)Nc1cccc(S(=O)(=O)N2CCCC2)c1 | 4.3 | 1.3 | -4.8 | -0.4 | x
NC1=C(Cl)C(=O)c2ccccc2C1=O | 5.5 | 18.1* | -2.6 | -1.2 | 12.2*
O=c1[nH]c(CN2CCN(CCO)CC2)nc2ccccc12 | 1.0 | 8.9* | 1.9 | 1.3 | 0.0
O=C(CN1CCOCC1)NNC(=S)Nc1ccc(Cl)cc1 | 0.9 | -2.0 | -1.1 | -0.8 | x
OCCCCCCNc1ccc(CCO)cc1 | 0.4 | 8.6* | -7.3 | -0.6 | 0.1
Cc1csc(SCC(=O)c2c(N)n(C)c(=O)n(C)c2=O)n1 | -2.1 | 9.7* | -2.6 | -0.1 | -1.7
O=C(Nc1sc2c(c1C(=O)O)CCCCC2)c1ccccc1 | 28.9 | -1.7 | -6.0 | 3.8 | x
CNC(=O)/C(C#N)=C/c1ccc(-c2ccccc2[N+](=O)[O-])o1 | 1.7 | -6.3 | -10.4 | 1.7 | x
COc1ccc(-c2nc(-c3ccccc3)c(-c3cc([N+](=O)[O-])ccc3C)[nH]2)cc1O | 16.9 | -0.6 | 14.2 | 0.8 | x
C/C=C(\C)C(=O)O[C@@H]([C@H](O)c1cc2ccc(=O)oc2cc1OC)C(C)(C)O | -3.4 | -1.9 | 0.3 | 2.6 | x
Cc1ccccc1C(=O)NCCCCc1ccccc1 | -3.2 | 8.7* | -4.8 | 0.1 | 1.9
CCCn1c(O)c(C=Nc2ccccc2)sc1=S | -0.8 | -4.9 | -3.4 | 0.0 | x
COc1ccc(CCNS(=O)(=O)c2ccc(C3CNC(=O)C3)cc2)cc1OC (centres undefined) | -5.5 | 9.5* | -4.6 | 0.0 | -1.7
COc1ccc(Cl)cc1C(=O)CSc1nc(N)cc(N)n1 | 3.2 | 8.0* | 2.3 | -0.3 | -1.1
CC(C)OC(=O)c1sc2nc(-c3ccccc3)ccc2c1N | 9.2 | 8.8* | -3.5 | 1.4 | -0.2
CCCCN(CCCC)c1nc2ccccc2nc1NS(=O)(=O)c1ccc(NC(C)=O)cc1 | 3.9 | -0.9 | 0.8 | -0.5 | x
SMILES | rCAG binder | bovine MsrA act | NadD block | MsrA inh | MsrA act confirm
O=c1ccccn1Cc1ccccc1F | -0.1 | 1.9 | 0.8 | -0.4 | x
COC1=CC(=O)OC(c2ccc(C#N)cc2)C1 (centres undefined) | 1.9 | x | x | 0.3 | x
NC(=S)NN=C1CSSC1 | x | 14.5* | 7.0 | x | 23.4*
O=C(CC1C[C@H](C(=O)N2CCCCC2)[C@@]2(CCc3ccccc3)c3[nH]c4ccccc4c3CCN2C1=O)NCCCn1ccnc1 (some centres undefined) | 5.1 | 1.9 | 23.6 | 0.3 | x
COCc1cc(=O)[nH]c(=S)[nH]1 | 0.0 | 9.9* | 2.0 | 1.4 | 5.0*
COc1cc(NC(=O)c2cc(-c3cc(F)ccc3OC(C)C)n[nH]2)cc(OC)c1OC | 4.8 | 9.4* | -3.1 | 0.5 | -0.9
CCOC(=O)CNC(=O)c1ccccc1Br | -1.0 | 20.9* | 3.7 | -0.1 | -0.9
C[C@H]1CN([C@@H](C)CO)C(=O)CCCn2nncc2CO[C@H]1CN(C)S(=O)(=O)c1ccccc1F | 1.9 | 0.3 | -1.2 | -0.7 | x
Cc1cccc(NC(=O)NC(=O)c2ccccc2)n1 | -3.3 | 8.1* | -1.2 | 0.1 | 0.8
CNC(=S)Nc1sc2c(c1C(=O)OC)CCC2 | 0.1 | 8.4* | -0.9 | 1.8 | 2.5
NC1=C(Cl)C(=O)c2ccc(S(N)(=O)=O)cc2C1=O | 5.2 | 24.2* | -2.1 | 1.1 | 14.1*
CCC1CCc2sc(C(=O)N(C)CC(=O)Nc3cccc(OC)c3)cc2C1 (centres undefined) | 3.9 | 10.7* | -9.3 | -1.2 | -1.5
